Structures are written as SMILES. Among all 1,400 compounds or so, about 1,000 (71%) were called active. No rule for the calls is given here. So high a share suggests a set chosen from earlier hits. Only a sample is shown. Measured potencies and affinities stand elsewhere.

We go through 23 compounds from PubChem BioAssay AID652057 (Broad Institute, 2013).

This experiment can be described thus: inhibitors of HIV Env-driven cell fusion, dose response, cherry-pick (AID 652057). The conditions noted are these: HeLa-JRFL Env/CEM21 cell fusion, luciferase; series mostly up to 35 µM.
As for `COc1ccc(/C=C/c2nc(S(=O)(=O)c3ccccc3)c(NCCCN(C)C)o2)cc1OC`, the activity change, negative = inhibition entry was “inactive”.

As to `CC(C)(C)c1ccc(-n2ncc3c2CCCC3NC(=O)CN2CCCC2=O)cc1` (stereo not drawn), the activity change, negative = inhibition entry was “inactive”.

Take `C[C@H]1CN([C@@H](C)CO)C(=O)c2cc(NS(=O)(=O)c3ccc(F)cc3)ccc2O[C@H]1CN(C)S(=O)(=O)c1ccc(F)cc1`: the activity change, negative = inhibition entry is “inactive”.

`Cc1noc(C)c1S(=O)(=O)N(C)C[C@H]1Oc2ccc(NC(=O)Nc3ccccc3)cc2CC(=O)N([C@H](C)CO)C[C@H]1C`: the activity change, negative = inhibition result was “inactive”.

Take `Cc1ccc(OCCN2CCN(c3ncnc4sc(C)c(C)c34)CC2)cc1`: the activity change, negative = inhibition entry is “inactive”.

Consider `Cc1onc(-c2ccccc2)c1C(=O)OCCOc1cccc(Cl)c1`, for which the activity change, negative = inhibition entry is “inactive”.

For `COC(=O)C1CCN(C(=O)COC(=O)c2cc(S(=O)(=O)N3CCOCC3)ccc2C)CC1`, the activity change, negative = inhibition entry is “inactive”.

For `Nc1ccc(S(=O)(=O)c2ccc(N3CCOCC3)c(N)c2)cc1`, the activity change, negative = inhibition result was “inactive”.

On to `O=C(C[C@@H]1CC[C@@H](NC(=O)c2ccncc2)[C@H](CO)O1)NCCc1ccncc1`, for which the activity change, negative = inhibition result was “inactive”.

Take `O=C(O)C[C@@H]1CC[C@@H](NC(=O)c2ccncc2)[C@H](CO)O1`: the activity change, negative = inhibition result is “inactive”.

Take `CN(C)CC(=O)Nc1ccc2c(c1)[C@H]1C[C@H](CC(=O)NCc3cccc(F)c3)O[C@@H](CO)[C@H]1O2`: the activity change, negative = inhibition entry is “inactive”.

Consider `Cc1ccccc1S(=O)(=O)NC(=O)C1(C)CCN1C(=O)CCc1ccc(Cl)cc1Cl` (stereo not drawn), for which the activity change, negative = inhibition result was “inactive”.

Regarding `O=C(c1cccc(S(=O)(=O)N2CCN(c3ccccc3)CC2)c1)N1CCCC(C(F)(F)F)C1` (stereo not drawn), the activity change, negative = inhibition entry is “inactive”.

Regarding `Cn1cc(S(=O)(=O)N2CCOCC2)cc1C(=O)Nc1cccc(Cl)c1`, the activity change, negative = inhibition entry is “inactive”.

In the case of `O=C(Nc1cccc(F)c1)N[C@H]1CC[C@@H](CCNS(=O)(=O)c2cccc(Cl)c2)O[C@H]1CO`, the activity change, negative = inhibition result is “inactive”.

As for `O=C(Nc1cccc(F)c1)N[C@@H]1CC[C@H](CCNS(=O)(=O)c2cccc(Cl)c2)O[C@H]1CO`, the activity change, negative = inhibition entry was “inactive”.

As for `COc1cccc(S(=O)(=O)N2CC3(CN(C(=O)Nc4cccc(F)c4)[C@H](CO)c4[nH]c5cc(OC)ccc5c43)C2)c1`, the activity change, negative = inhibition result was “inactive”.

Turning to `CC(C)OCCCn1c(=S)[nH]c2ccc(N3CCOCC3)cc2c1=O`, the activity change, negative = inhibition entry is “inactive”.

`Cn1cccc1C(=O)OCC(=O)NCCc1ccc(S(N)(=O)=O)cc1`: the activity change, negative = inhibition entry was “inactive”.

As to `CN(C)CC(=O)Nc1ccc2c(c1)[C@H]1C[C@@H](CC(=O)NCCc3ccccc3)O[C@H](CO)[C@H]1O2`, the activity change, negative = inhibition result is “inactive”.

As for `O=C(Nc1nc(-c2ccc3c(c2)OCO3)cs1)c1ccncc1`, the activity change, negative = inhibition entry was “inactive”.

For the compound `CC1Cc2cc(-c3csc(NC(=O)Cc4cccs4)n3)ccc2N1S(C)(=O)=O` (stereo not drawn), the activity change, negative = inhibition result was “inactive”.

Turning to `CS(=O)(=O)N1CCN(c2ccccc2NC(=O)C(c2ccccc2)c2ccccc2)CC1`, the activity change, negative = inhibition entry was “inactive”.
